Compound activity from PubChem BioAssay.
AID inh = blocks human AID cytidine deaminase activity; AID deamination FRET fluorescence, UDG-coupled, 4 h; 91,000 tested, 0.32% active; Potency, µM (titrated, usually from 115 µM), usual class: inhibitors; Q9GZX7; AID 1347428; also: potency is read from the fitted curve at half-maximal effect; % is scaled to controls: 0 for no effect and ±100 for the full control effect; nearly all actives have a fitted effect of over 25% in size
Target sequence (Q9GZX7 whole entry, looked up): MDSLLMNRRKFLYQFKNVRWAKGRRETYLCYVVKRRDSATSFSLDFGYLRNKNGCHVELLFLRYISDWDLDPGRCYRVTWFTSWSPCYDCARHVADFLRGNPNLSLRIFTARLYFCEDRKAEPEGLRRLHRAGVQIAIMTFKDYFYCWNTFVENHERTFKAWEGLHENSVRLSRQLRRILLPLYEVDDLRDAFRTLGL
UDG counter = counter-screen for AID inhibitors: uracil-DNA glycosylase inhibition; 91,000 tested, 0.14% active; FRET deamination/UDG coupled assay, UDG read, 4 h; Potency, µM (titrated, usually from 115 µM), for the others: top-dose activity change, negative = inhibition, most hits filed as inhibitors; also: potency is read from the fitted curve at half-maximal effect; % is scaled to controls: 0 for no effect and ±100 for the full control effect; nearly all actives have a fitted effect of over 65% in size
GPR32 ag = activates human resolvin D1 receptor GPR32; AID 1346428; CHO-K1 GPR32 beta-arrestin PathHunter luminescence, 90 min; zero percent set by DMSO-only wells; activation, % at 76.9 µM; 48,000 tested, 2.5% active;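 active = activation of at least 60% and not above a set upper limit, about 1 call in 100 departs from these limits; inconclusive = activation of 40% to 60%, or above that upper limit; inactive = activation under 40%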; also: 0% is about no effect
Target sequence (O75388 whole entry, looked up): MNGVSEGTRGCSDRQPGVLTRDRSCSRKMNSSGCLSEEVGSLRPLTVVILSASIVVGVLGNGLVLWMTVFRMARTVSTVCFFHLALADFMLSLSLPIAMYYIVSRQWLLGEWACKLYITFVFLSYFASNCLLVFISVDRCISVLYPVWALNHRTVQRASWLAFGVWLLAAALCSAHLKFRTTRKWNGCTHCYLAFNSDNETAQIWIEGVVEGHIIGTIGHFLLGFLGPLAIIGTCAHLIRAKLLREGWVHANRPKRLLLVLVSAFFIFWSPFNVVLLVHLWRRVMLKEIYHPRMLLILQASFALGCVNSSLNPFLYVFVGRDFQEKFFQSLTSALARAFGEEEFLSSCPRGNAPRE
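Step 1: seed CHO-K1 GPR32 beta-arrestin cells, 2,500/well, overnight at 37 °C. Step 2: add compounds, 90 min at 37 °C. Step 3: detection reagent, 1 h ambient, then luminescence.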
* marks the source's active call; other numbers are inactive results; [ ] = dose if it differs, or a comment. This is one part of a sample in which hits are shown more often than they occur. Unless noted, calls follow the shape of the dose curve; as a rule, active = well fitted curve in the direction sought with a large enough effect; inconclusive = small, poorly fitted or top-dose-only effect, or another doubt; inactive = no such curve, though single readings can be large; an effect the other way counts as inactive or inconclusive.

How did CCC(CC)NCc1cccc(Oc2ccccc2)c1 do in these assays?
AID inh: inactive; UDG counter: -2.9%

What do the screens show for `Cc1ccc(CSC2=Nc3ccccc3C3=NC(CCC(=O)NCc4cccs4)C(=O)N23)c(C)c1` (configuration not stated)?
AID inh: inactive; UDG counter: 18.2%; GPR32 ag: -8.1

How did Cc1cccc(C(=O)Nc2ccc3nc(SCCOc4ccccc4)sc3c2)c1 do in these assays?
AID inh: inactive; UDG counter: 8.7%; GPR32 ag: 14.1

What do the screens show for `N#Cc1c(N)n[nH]c1CCCNC(=O)c1ccccc1-c1ncc(-c2ccccc2)o1`?
AID inh: inactive; UDG counter: -5.4%

What do the screens show for `CC(=O)c1ccc(-n2cc(-c3ccccc3)cc2-c2ccccc2)cc1`?
AID inh: inactive; UDG counter: -7.3%

What do the screens show for `Cc1cc(-c2ccccc2)nc(Nc2nc(C)c3ccccc3n2)n1`?
AID inh: inactive; UDG counter: -3.5%

How did CC(=O)c1ccc(NS(=O)(=O)c2c(C)nc3scc(C)n3c2=O)cc1 do in these assays?
AID inh: inactive; UDG counter: -0.4%; GPR32 ag: 15.2

What do the screens show for `O=C(CSc1cn(CCNC(=O)c2ccccc2F)c2ccccc12)Nc1ccc2c(c1)OCCO2`?
AID inh: inactive; UDG counter: 5.7%; GPR32 ag: inconclusive

How did C#CCNC(=O)c1ccc2c(c1)NC(=O)CS2 do in these assays?
AID inh: inactive; UDG counter: 3.5%

What do the screens show for `COc1cc(OC)c(OC)cc1CNC(=O)Cc1cccc(C(F)(F)F)c1`?
AID inh: inactive; UDG counter: 9.3%

How did CCCCSCCCNC(=O)C1CCN(Cc2nc(-c3ccc(CC)cc3)oc2C)CC1 do in these assays?
AID inh: inconclusive; UDG counter: 89.1µM*; GPR32 ag: 25.3

How did Cc1cc(C)c2c(=O)cc(CSc3nnc(-c4ccccc4)n3C)[nH]c2c1 do in these assays?
AID inh: inactive; UDG counter: -13.3%[57.5 µM]; GPR32 ag: 60.7*

Results for CCCc1cc(=O)[nH]c(Nc2cc(C)cc(C)c2)n1 ?
AID inh: inactive; UDG counter: 12.1%; GPR32 ag: 6.3

What do the screens show for `Cc1cc(C)cc(OCC(=O)N(Cc2cccs2)c2ccc(Cl)cc2)c1`?
AID inh: 22.4µM*; UDG counter: -5.3%; GPR32 ag: -39.4

How did CCOC(=O)c1noc2ncn(CC(=O)Nc3ccccc3OC)c(=O)c12 do in these assays?
AID inh: inactive; UDG counter: 1.1%; GPR32 ag: -4.0

Results for COc1cccc(Cn2cc(C(=O)c3ccc(Cl)cc3)c(=O)c3ccccc32)c1 ?
AID inh: 28.2µM*; UDG counter: -14.9%; GPR32 ag: 6.3

How did CCN(CC)CCNC(=O)c1ccc2c(=O)n3nc(Nc4ccccc4OC)sc3nc2c1 do in these assays?
AID inh: 70.8µM*; UDG counter: 1.7%; GPR32 ag: 49.4

How did O=C(NCCO)c1ccc(-c2nnc(Nc3ccc(OC(F)(F)Cl)cc3)c3ccccc23)cc1 do in these assays?
AID inh: inactive; UDG counter: -3.7%; GPR32 ag: 66.2*

How did O=c1onc2n1-c1cc(Br)ccc1OC2 do in these assays?
AID inh: inactive; UDG counter: -4.0%; GPR32 ag: 64.5*

How did CCC1CCC2(CC1)NC(=O)N(Cc1coc(-c3cccs3)n1)C2=O (configuration not stated) do in these assays?
AID inh: inactive; UDG counter: -0.9%

How did COc1ccc(Nc2ncnc3c2nc2n3CCCC2)cc1Cl do in these assays?
AID inh: inactive; UDG counter: -4.2%; GPR32 ag: 8.3

What do the screens show for `COc1ccc(N2C(=O)CCS2(=O)=O)cc1S(=O)(=O)N1CCN(c2ccccc2)CC1`?
AID inh: inactive; UDG counter: -10.6%

Results for CCOC(=O)c1noc2ncn(CC(=O)Nc3cccc(C(F)(F)F)c3)c(=O)c12 ?
AID inh: inactive; UDG counter: -14.4%; GPR32 ag: 64.8*

Results for O=C(Nc1ccc2nc(SCCOc3ccccc3Cl)sc2c1)c1ccc2c(c1)OCO2 ?
AID inh: inactive; UDG counter: 37.0%; GPR32 ag: -1.1

What do the screens show for `CCCCc1c(C)[nH]n(-c2nc3ccccc3[nH]2)c1=O`?
AID inh: inactive; UDG counter: -2.1%

How did NS(=O)(=O)c1ccc(NC(=O)c2ccc([N+](=O)[O-])cc2[N+](=O)[O-])cc1 do in these assays?
AID inh: inactive; UDG counter: -11.2%

Results for CCOc1ccccc1NC(=O)c1c(NC(=O)c2cccc(C)c2)sc2c1CCC2 ?
AID inh: inactive; UDG counter: -2.7%; GPR32 ag: -16.6

What do the screens show for `COc1ccc(-c2noc(N3CCC(C(=O)N4CCN(c5ccccc5OC)CC4)CC3)n2)cc1`?
AID inh: inactive; UDG counter: inconclusive; GPR32 ag: 13.8

What do the screens show for `Cc1ccccc1OCC(=O)Nc1ccc2[nH]c(=O)sc2c1`?
AID inh: inactive; UDG counter: -19.2%; GPR32 ag: 108.6*

What do the screens show for `COc1ccc(N2CCN(CC(O)COc3ccc(C(C)C)c(C)c3)CC2)cc1` (configuration not stated)?
AID inh: inactive; UDG counter: -6.7%[57.5 µM]; GPR32 ag: 104.4*

Results for COc1ccc2c(c1)c(C(C(=O)O)N1CCN(c3ccc(F)cc3)CC1)cn2CCC(=O)O (configuration not stated) ?
AID inh: inactive; UDG counter: -6.3%

How did Cc1ccc(NC(=O)C2CCC(CNS(=O)(=O)c3cccc4nsnc34)CC2)c(C)c1 (configuration not stated) do in these assays?
AID inh: inactive; UDG counter: -7.5%[57.5 µM]; GPR32 ag: -12.2

Results for CCn1ccc(C(=O)N2CCN(c3ccccc3OC)CC2)n1 ?
AID inh: inactive; UDG counter: -7.8%

Results for CCn1cc(CNC(=O)Nc2ccc(Cl)c(Cl)c2)c(C)n1 ?
AID inh: inactive; UDG counter: 5.6%

What do the screens show for `Cc1cccc(/C=C/c2onc(C)c2S(=O)(=O)N2CCC(C(=O)N3CCCCC3)CC2)c1`?
AID inh: inconclusive; UDG counter: 18.1%; GPR32 ag: -18.3

Results for Cc1ccc(C(O)CNC(=O)Nc2ccccc2)cc1 (configuration not stated) ?
AID inh: inactive; UDG counter: -5.5%

Results for Cc1cccc(N2CCN(C(=O)c3c(C)oc4ncnc(N5CCCCC5)c34)CC2)c1C ?
AID inh: inconclusive; UDG counter: -20.2%; GPR32 ag: 85.1*

Results for Cc1ccc(C(=O)Nc2cc3cc(Cl)ccc3oc2=O)cc1 ?
AID inh: inactive; UDG counter: -8.1%; GPR32 ag: 61.8*

Results for CCOc1ccc(C(=O)Nc2cccc3ccc(C)nc23)cc1 ?
AID inh: inactive; UDG counter: -0.9%

What do the screens show for `Cc1ccc(NC(=O)c2cc(S(=O)(=O)N3CCOCC3)c(Cl)cc2Cl)cc1`?
AID inh: inactive; UDG counter: 4.5%; GPR32 ag: 84.0*

What do the screens show for `Fc1ccccc1N1CCN(c2ncnc3c2nc2n3CCCCC2)CC1`?
AID inh: inactive; UDG counter: 0.8%; GPR32 ag: 44.3
